Publication PMC5540273 (PLoS ONE, 2017)

Each compound was assayed on T1, CDK11. Settings: concentration: 1 μM, replicates: in singlicate; n = 1.
T1 construct: gene CDK19
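Note: KINOMEscan kinase panel screen.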

In order of rising “%Inh” value:
1. CCn1c(-c2nonc2N)nc2c(C#CC(C)(C)O)ncc(OCCCCN)c21.O=C(O)C(F)(F)F.O=C(O)C(F)(F)F [GSK507274]  0%
2. O=C(Nc1cccc(-c2nn3ccccc3c2-c2ccnc(Nc3cccc(C(F)(F)F)c3)n2)c1)c1c(F)cccc1F [GSK292658]  0%
3. COc1cc(Nc2nccc(-c3c(-c4cccc(NC(=O)c5c(F)cccc5F)c4)nn4ncccc34)n2)cc(OC)c1OC [GSK327238]  0%
4. Cc1ccc(C(=O)Nc2ccc(Nc3ccnc4cc(-c5nccs5)ccc34)cc2O)cc1.Cl [GW494702]  0%
5. C[C@@H]1CC[C@@H](C(=O)Nc2ccccc2)CN1c1cc(-c2ccc3c(N)n[nH]c3c2)nc(N)n1 [GSK2286062]  0%
6. CCn1c(-c2nonc2N)nc2c(C#CC(C)(C)O)nc(OC[C@H](N)c3ccccc3)cc21 [GSK943949]  0%
7. O=C(Nc1cccc(-c2nn3ncccc3c2-c2ccnc(Nc3ccccc3)n2)c1)c1c(F)cccc1F [GSK198271]  0%
8. COCCOCCOc1cc2ncc3c4ccc(C#N)cc4[nH]c3c2cc1OC  0%
9. c1ccc(-c2cnc3nccnn23)cc1 [AH20685]  0%
10. COc1cccc(-c2ccc3c(NC(=O)C4CC4)n[nH]c3n2)c1 [SB-710903]  0%
11. COc1cc(Nc2ncc3c(C)nc(-c4cc5ccccc5[nH]4)n3n2)cc(OC)c1OC [GW869516]  1%
12. c1ccc(Oc2ccc(Nc3ccnc4cc(-c5ccc(CNCCN6CCOCC6)o5)ccc34)cc2)nc1 [GW567145]  1%
13. Cl.Cl.NCC(NCc1ccc(-c2ccnc3[nH]ccc23)s1)c1ccccc1 (stereo not shown) [GSK1321565]  2%
14. Cl.c1ccc(-c2ccc3c(Nc4ccc5[nH]ccc5c4)ccnc3c2)nc1 [GW440138]  4%
15. COc1cccc(NC(=O)NC2CCN(c3ccnc(Nc4cc(OC)c(OC)c(OC)c4)n3)C2)c1 (stereo not shown) [GSK1379763]  5%
16. CC(C)c1nc(-c2cccc(NS(=O)(=O)c3c(F)cccc3F)c2F)c(-c2ccnc(Nc3ccc(N4CCOCC4)nc3)n2)s1 [GSK2008607]  6%
17. CCc1ccc(-c2ccc3c(c2)-c2c(cnn2C)S(=O)(=O)N3C)cc1  7%
18. COc1cccc(C(=O)Nc2cccc(Oc3ccc4nc(NC(=O)C5CC5)cn4n3)c2)c1  8%
19. Cl.Cl.NCC(NC(=O)c1cc(-c2ccccc2)c(-c2ccnc3[nH]ccc23)s1)c1ccccc1 (stereo not shown) [GSK1321561]  8%
20. CSc1cccc2c(-c3ccncn3)c(-c3ccc(F)cc3)nn12 [GW514786]  8%
21. Oc1cc(Nc2ccnc3cc(I)ccc23)ccc1F [GW552771]  10%
22. FC(F)(F)c1ccc(/C=C/c2cncnc2Nc2ccc3[nH]c(Cc4ccccc4)nc3c2)cc1 [GW709199]  10%
23. CCS(=O)(=O)c1ccc(OC)c(Nc2nccc(-c3c(-c4cccc(NC(=O)c5c(F)cccc5F)c4)nn4ncccc34)n2)c1 [GSK326180]  11%
24. COc1cc(Nc2nccc(N3CCC(NC(=O)Nc4cccc(C(C)=O)c4)C3)n2)cc(OC)c1OC (stereo not shown) [GSK1379753]  16%
25. CC(C)(C)c1ccc2nccc(Nc3cccc(O)c3)c2c1 [GW856795]  17%
26. Fc1ccc(-c2ncn(C3CCNCC3)c2-c2ccnc(Oc3ccc(-c4ccccc4)cc3)n2)cc1 [SB-245391]  22%
27. CC(=O)Nc1nc2cnc(Nc3cc(NC(=O)c4cccc(C5(C#N)CC5)c4Cl)ccc3C)nc2s1  23%
28. COc1cc2c(cc1OCCN1CCNCC1)ncc1c3ccc(C#N)cc3[nH]c21  24%
29. COC(=O)Nc1nc2ccc(Oc3ccc(NC(=O)Nc4cc(C(F)(F)F)ccc4F)cc3)cc2n1C.Cl [GW692089]  43%
30. Nc1ncc(-c2cccnc2)c2scc(-c3ccc4c(c3)CCN4C(=O)Cc3ccccc3)c12 [GSK683281]  45%
31. NCCCC(NC(=O)c1cc(Br)c(-c2ccnc3[nH]ccc23)s1)c1ccccc1.O=C(O)C(F)(F)F.O=C(O)C(F)(F)F (stereo not shown) [GSK1287544]  45%
32. Cc1ccc(C)c(NC(=O)NC2CCN(c3ccnc(Nc4ccc(F)cc4)n3)C2)c1 (stereo not shown) [GSK1379720]  57%
33. Cn1cc(-c2ccc3c(c2)CCN3C(=O)Cc2cccc(F)c2)c2c(N)ncnc21 [GSK2603358]  96.7%
34. COc1cc(Nc2nccc(-c3c(-c4cccc(NC(=O)c5c(F)cccc5F)c4)nn4ccccc34)n2)cc(OC)c1OC [GSK323521]  96.9%
35. CN(c1ccc(NC(=O)Nc2cc(C(F)(F)F)ccc2F)cc1)c1ccnc(Nc2ccc(S(N)(=O)=O)cc2)n1 [GW809893]  98.8%
36. Cn1cc(-c2ccc3c(c2)CCN3C(=O)Cc2cccc(Cl)c2)c2c(N)ncnc21 [GSK2606590]  99.5%
37. COc1cccc(C2=C(Nc3ccc(Cl)c(C(=O)O)c3)C(=O)NC2=O)c1 [SB-390769]  100%
